# Source: PubChem (National Center for Advancing Translational Sciences (NCATS))
# Hits are enriched below; roughly 1.5% of the tested compounds scored in any of these assays.
# RECQ1 inh: qHTS Assay for Inhibitors of RecQ-Like Dna Helicase 1 (RECQ1). Potency, µM (titrated, usually from 57.3 µM), inactives show top-dose activity, negative = inhibition, usual class: inhibitors. RECQ1 DNA unwinding, red fluorescence kinetic read. ATP-dependent DNA helicase Q1 (Homo sapiens), P46063. 240,000 compounds, 0.54% hits;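 further: potency means the concentration at half of the fitted maximal effect; plate controls were vehicle for no effect and no enzyme for full effect; nearly all actives have a fitted effect of over 30% in size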
#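 RECQ1T1 50 nM; forked duplex (20 bp + 30-nt ss tails) 200 nM, ATP 2 mM final; pH 8.0, 2 mM MgCl2, 2.5 ug/ml poly(dI-dC); 15 min compound preincubation; discontinuous kinetic read over 2 h at RT.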
# BLM helicase inh: qHTS Assay for Inhibitors of Bloom's syndrome helicase (BLM); RecQ-like DNA helicase BLM (Homo sapiens), P54132; recombinant BLM DNA unwinding, fluorescence dequenching; Potency, µM (titrated, usually from 56.1 µM), inactives show top-dose activity change, negative = inhibition, usual class: inhibitors; 350,000 compounds, 0.2% hits; AID 2528, 2010;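 further: potency means the concentration at half of the fitted maximal effect; plate controls were vehicle for no effect and no enzyme for full effect; nearly all actives have a fitted effect of over 35% in size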
# WRN inhibitor: qHTS for Inhibitors of WRN Helicase; WRN helicase unwinding, fluorescent forked duplex, kinetic; 360,000 compounds, 0.46% hits; Potency, µM (top dose mostly 114 µM), for the others: at the top dose activity change, negative = inhibition, actives largely listed as inhibitors; Bifunctional 3'-5' exonuclease/ATP-dependent helicase WRN (Homo sapiens), Q14191; further: potency means the concentration at half of the fitted maximal effect; nearly all actives have a fitted effect of over 55% in size
#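 WRN at 20 nM final was preincubated with compound for 15 min at room temperature; reaction started with 100 nM forked duplex oligonucleotide carrying fluorophore and quencher plus 2 mM ATP (final). Unwinding followed kinetically by red fluorescence (ex 525/em 598 nm).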
# FEN1 inh: qHTS Assay for the Inhibitors of Human Flap endonuclease 1 (FEN1); P39748; Recombinant FEN1 flap cleavage, fluorescence, 15 min; Potency, µM (doses to about 114 µM), for inactives: top-dose activity change, negative = inhibition, most hits filed as inhibitors; 390,000 compounds, 0.35% hits; AID 588795, 2011; further: potency means the concentration at half of the fitted maximal effect; nearly all actives have a fitted effect of over 65% in size
#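 In this screen, 50 nM flap DNA substrate was added to 10 nM FEN1 pretreated with compound for 15 min at room temperature; cleavage was followed with reads at 0 and 15 min, and Hill fitting gave concentration–response parameters.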
# PI5P4K alpha inh: qHTS for Inhibitors of phosphatidylinositol 5-phosphate 4-kinase (PI5P4K); PI5P4Kalpha enzyme, ADP-Glo luminescence, 60 min; active compounds read low; Phosphatidylinositol 5-phosphate 4-kinase type-2 alpha (Homo sapiens), P48426; max response, %; AID 652105, 2013; 330,000 compounds, 1.2% hits; active means max response of -50% or lower; inconclusive means between -30% and -50%; inactive means -30% or higher; further: value at the top dose of about 77 µM
#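 Luminescence from ADP-Glo served as readout of PI5P4Kalpha activity in a qHTS format. Reaction: enzyme, substrate, compound, ATP at 5 microM final, 60 min at RT.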
# APEX1 inh: qHTS Assay for Inhibitors of the Human Apurinic/apyrimidinic Endonuclease 1 (APE1) | Potency, µM (titrated, usually from 65.8 µM), without a hit: at the top dose activity change, negative = inhibition, actives largely listed as inhibitors | AID 2517, 2012 | recombinant APE1, TAMRA/BHQ-2 abasic DNA cleavage fluorescence | 350,000 compounds, 0.35% hits | DNA repair nuclease/redox regulator APEX1 (Homo sapiens), P27695;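 further: potency means the concentration at half of the fitted maximal effect; plate controls were vehicle for no effect and reference inhibitor for full effect; nearly all actives have a fitted effect of over 55% in size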
#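 Enzyme (0.75 nM final) and test compound are incubated 15 min at room temperature before adding 50 nM quenched THF abasic-site duplex. Cleavage dequenches TAMRA, followed at 525/598 nm over three reads one minute apart.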
# Active calls of the source: *; i = inactive; ? = inconclusive; . = no result given; [ ] = dose if it differs, or a comment. Unless noted, the call rests on the fitted dose curve; in most records, active means well fitted curve in the direction sought with a large enough effect; inconclusive means small, poorly fitted or top-dose-only effect, or another doubt; inactive means no such curve, though single readings can be large; an effect the other way counts as inactive or inconclusive. Unless noted, on the % scale 0 is the no-effect control and ±100 the full control effect.
SMILES,RECQ1 inh,BLM helicase inh,WRN inhibitor,FEN1 inh,PI5P4K alpha inh,APEX1 inh
C=CCC(CC=C)(CNC(=O)C(=O)Nc1cccc(C(F)(F)F)c1)c1ccccc1,.,-11%,.,-7%,.,.
O=C(O)c1ccc(N2C(=O)/C(=C/C=C/c3ccccc3)SC2=S)cc1,i,1%,-7%[57.1 µM],-7%,-26,3%
O=C(COC(=O)c1ccc(Cl)c(S(=O)(=O)N2CCCC2)c1)NCc1ccccc1,.,.,-14%,-4%,-11,7.5µM*
CCC(C)NC(=O)Cn1ncc2c(C)n(Cc3ccc(F)cc3)c(C)c2c1=O (configuration not stated),.,4%,.,-5%,.,.
O=C1NC(=S)SC1=C1CCCCCC1,-4%,?,-7%,-2%,-57*,-3%
CC(OC(=O)CSc1ccc([N+](=O)[O-])cc1)C(=O)NCc1ccccc1 (configuration not stated),.,.,50µM*,3%,?,56%
COc1cc(/C=N/NC(N)=O)ccc1OCC(=O)Nc1ccc(C)c(C)c1,-3%,10µM*,?,?,6,5%
CCc1ccc(S(=O)(=O)/N=C2/C=C(Sc3ncn[nH]3)C(=O)c3ccccc32)cc1,?,22µM*,20µM*,79µM*,-94*,?
CCCc1cc2c(c(=O)o1)C(O)C1OC1C2=O (configuration not stated),-14%[11.5 µM],2%[12.4 µM],.,.,.,4%[12.4 µM]
Cc1ccc(CN(C(=O)COc2ccccc2[N+](=O)[O-])c2ccccn2)o1,.,-5%,.,-3%,.,.
COc1cc(NC(=O)CC2C(=O)N(c3ccc(Cl)cc3)C(=O)N2Cc2cccs2)cc(OC)c1 (configuration not stated),.,-11%,.,-5%,.,.
Cc1cc(O)c(C(=O)/C=C/c2cccc([N+](=O)[O-])c2)c(=O)o1,?,-20%,-27%,-9%,-86*,-2%
Cc1ccc2oc(=O)c3cc(C(=O)Nc4cccc(C#N)c4)sc3c2c1,.,1%,.,-2%,.,.
CC(C)C(C)(C#N)NC(=O)CSc1nc2scc(-c3ccco3)c2c(=O)n1-c1ccccc1 (configuration not stated),20µM*,?,-16%,5%,-11,?
CCC(C)/C=C/C1=CC2=C(Cl)C(=O)C3(C)OC(=O)C(C(=O)C(C)C(C)O)C3C2=CO1 (configuration not stated),-19%,-12%,-6%[11.6 µM],-6%,?,10µM*
CC1=CC(=O)c2c(O)ccc(O)c2C1=O,3.5µM*,18µM*,.,.,.,2µM*
Cc1cc(OCCn2cc(C(=O)c3cccs3)c3ccccc32)ccc1Cl,.,-11%,.,5%,.,.
COc1ccc(C2(CNC(=O)C(=O)Nc3ccc(F)cc3)CCCC2)cc1OC,.,-7%,.,-8%,.,.
Cc1ccc(/C=C2\SC(=S)N(/N=C/c3cc([N+](=O)[O-])ccc3O)C2=O)o1,-2%,?,35µM*,50µM*,-84*,?
Cn1nnnc1Sc1ncnc2scc(-c3ccc(Br)cc3)c12,.,.,.,-2%,.,23%
CCOC(=O)C1C(=O)C=C(/C=C/c2ccc(N(C)C)cc2)CC1c1ccccc1 (configuration not stated),-4%,?,50µM*,-5%,1,-3%
Cc1ccc(S(=O)(=O)c2ncccc2[N+](=O)[O-])cc1,.,-1%,50µM*,-4%,-1,-12%
CC(C)(C)c1ccc(C(=O)CCCN2CCC(OC(c3ccccc3)c3ccccc3)CC2)cc1,.,-3%,.,.,.,.
O=C(CNC(=O)c1cccc(F)c1)N/N=C/c1ccc(O)c([N+](=O)[O-])c1,-3%,4%,-16%,-8%,-72*,3%
O=S(=O)(c1cc(O)ccc1O)c1cccc2c(S(=O)(=O)c3cc(O)ccc3O)cccc12,.,.,32µM*,35µM*,-91*,2.1µM*
